VP16 counter: VP16 counterscreen qHTS for inhibitors of ROR gamma transcriptional activity | Drosophila S2 Gal4-VP16 UAS-luciferase, luminescence, 20 h | Potency, µM (top dose mostly 53.6 µM), inactives show at the top dose activity, negative = inhibition, most hits filed as inhibitors | 310,000 tested, 3.5% active;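 also: Gal4-VP16 expression switched on by copper sulfate through the metallothionein promoter; nearly all actives have a fitted effect of over 50% in size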
RORgamma inh: qHTS for inhibitors of ROR gamma transcriptional activity; Nuclear receptor ROR-gamma (Mus musculus), P51450; Potency, µM (series often up to 53.6 µM), for inactives: at the top dose activity change, negative = inhibition, hits mostly inhibitors; 310,000 tested, 5.4% active; Drosophila S2 Gal4-RORgamma UAS-luciferase reporter, 20 h; also: nearly all actives have a fitted effect of over 60% in size
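Drosophila S2 cells stably expressing Gal4-DBD/mouse RORγ fusion under metallothionein promoter plus UAS-luciferase; compound 1 h, then 700 uM CuSO4 induction for 20 h at ambient temperature; inhibition read as reduced luminescence.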
DT40 TDP1 CPT: qHTS for Inhibitors of human tyrosyl-DNA phosphodiesterase 1 (TDP1): qHTS in cells in presence of CPT. chicken DT40 Tdp1-/-;hTDP1 cells + 20 nM CPT, ATP luminescence, 48 h. Potency, µM (titrated, usually from 46.2 µM), inactives show top-dose activity change, negative = growth inhibition, most hits filed as inhibitors. 420,000 tested, 12% active; also: nearly all actives have a fitted effect of over 55% in size
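Chicken DT40 Tdp1-/- cells complemented with human TDP1, 400 cells/well, exposed to compounds plus 20 nM camptothecin for at least 48 h at 37 C; viability read as ATP content by CellTiter-Glo luminescence.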
DT40 TDP1 no CPT: qHTS for Inhibitors of human tyrosyl-DNA phosphodiesterase 1 (TDP1): qHTS in cells in absence of CPT. DT40 Tdp1-/- hTDP1 cells, no CPT, ATP luminescence, 48 h. 420,000 tested, 15% active. Potency, µM (highest dose often 46.2 µM), without a hit: top-dose activity change, negative = growth inhibition, hits mostly inhibitors; also: nearly all actives have a fitted effect of over 55% in size
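Growth of hTDP1-complemented DT40 Tdp1-knockout cells is measured by ATP luminescence after at least 48 hr compound exposure at 37 °C, with DMSO substituting for the 20 nM CPT used in the parallel screen.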
TDP1 block: qHTS Assay for Inhibitors of Tyrosyl-DNA Phosphodiesterase (TDP1); 350,000 tested, 0.28% active; recombinant TDP1, AlphaScreen DNA substrate cleavage; Potency, µM (top dose mostly 130 µM), for the others: at the highest dose activity change, negative = inhibition, usual class: inhibitors; AID 485290, 2010; also: nearly all actives have a fitted effect of over 40% in size
Target sequence (Q9NUW8 whole entry, looked up): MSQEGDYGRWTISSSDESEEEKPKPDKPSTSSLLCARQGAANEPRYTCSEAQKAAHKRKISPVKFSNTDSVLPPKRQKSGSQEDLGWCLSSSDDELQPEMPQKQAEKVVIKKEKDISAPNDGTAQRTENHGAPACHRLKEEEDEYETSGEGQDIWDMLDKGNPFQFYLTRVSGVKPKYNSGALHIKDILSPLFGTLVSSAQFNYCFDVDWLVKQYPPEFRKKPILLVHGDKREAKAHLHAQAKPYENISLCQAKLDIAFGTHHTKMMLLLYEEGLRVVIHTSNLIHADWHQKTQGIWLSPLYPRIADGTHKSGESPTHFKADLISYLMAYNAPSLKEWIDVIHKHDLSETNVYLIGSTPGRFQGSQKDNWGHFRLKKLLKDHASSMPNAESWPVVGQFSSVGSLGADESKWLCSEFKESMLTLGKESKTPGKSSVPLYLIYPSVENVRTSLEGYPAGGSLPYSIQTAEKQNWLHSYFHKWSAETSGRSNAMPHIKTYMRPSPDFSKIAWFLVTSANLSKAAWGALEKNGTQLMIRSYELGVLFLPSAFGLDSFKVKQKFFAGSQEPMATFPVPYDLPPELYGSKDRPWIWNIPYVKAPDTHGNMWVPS
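Recombinant human Tdp1 (E. coli-expressed, 1 nM final) preincubated with compounds 15 min at room temperature, then 5'-biotin/3'-phosphotyrosine-FITC DNA substrate (15 nM final) added for 5 min. AlphaScreen beads (10 ug/ml final) added 10 min; cleavage lowers signal.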
Starred values were filed as active, the others as inactive; u = inconclusive; x = no result shown; [ ] = remark or other dose. An excerpt weighted towards active compounds, which were near 19% of everything screened. Calls follow the shape of the dose curve; as a rule, active = well fitted curve in the direction sought with a large enough effect; inconclusive = small, poorly fitted or top-dose-only effect, or another doubt; inactive = no such curve, though single readings can be large; an effect the other way counts as inactive or inconclusive. % is scaled to controls: 0 for no effect and ±100 for the full control effect; potency is read from the fitted curve at half-maximal effect.

SMILES	VP16 counter	RORgamma inh	DT40 TDP1 CPT	DT40 TDP1 no CPT	TDP1 block
Cc1cccc(C(=O)OCC(=O)NN2C(=O)NC3(CCCCC3)C2=O)c1	x	x	-3.0%	-1.9%	1.9%
Cn1c(N)c(C(=O)COC(=O)c2cc(C3CC3)nc3ccccc23)c(=O)n(C)c1=O	-13.5%	u	13µM*	18.4µM*	3.3%
N#C/C(=C/c1ccco1)c1nc2ccccc2s1	5.62µM*	5.01µM*	-14.4%	-24.5%	-4.5%
COc1ccc(N/C=C(/C(C)=O)c2ccccc2)cc1	u	-1.4%	-6.6%	-15.1%	7.2%
COCCNC(=O)C1(C)CCCN(Cc2cc(-c3ccccc3)on2)C1 (centres undefined)	x	x	13µM*	23.1µM*	x
COCCn1c(=O)[nH]c2cc(C(=O)N3CCN(c4cccc(C)c4C)CC3)ccc2c1=O	-1.8%	36.7%	14.6µM*	20.6µM*	8.4%
CCCSCCCNC(=O)c1sc2nc(C)cc(C)c2c1-n1cccc1	x	x	u	u	8.6%
Cc1ccc2c(c1)cc(CN(Cc1ccc3c(c1)OCO3)S(=O)(=O)c1ccccc1)c1nnnn12	-9.5%	-17.4%	u	20.6µM*	-4.0%
C/C(CC(=O)Nc1cc(C)ccn1)=N\NC(=O)c1ccc(C(C)(C)C)cc1	-16.2%	11.2µM*	u	-28.7%	9.2%
C[C@@]12CCC(=O)C=C1C=CC1C2CC[C@]2(C)C1CC[C@@]21CCC(=O)O1 (some centres undefined)	-2.4%	39.2%	x	x	10.6%
C=CC[C@H](CC(=O)N(CCO)Cc1ccccc1)C(=O)N[C@H](COC(=O)[C@@H](CC=C)Cc1ccc(F)cc1)Cc1c[nH]c2ccccc12	x	x	u	u	5.0%
COCCNC(=O)C1(C)CCCN(CCSc2ccccc2)C1 (centres undefined)	x	x	u	13µM*	x
Cc1cc(OCCn2ccnc2)cc(C(C)C)c1	2.3%	-34.2%	-3.6%	-22.6%	2.6%
C=CCNc1nc2c(c(=O)n(C)c(=O)n2C)n1CC	-12.2%	-5.1%	0.0%	1.1%	0.0%
Cn1c(=O)c2c(ncn2CC(=O)N2CCN(c3ccc([N+](=O)[O-])cc3)CC2)n(C)c1=O	-1.9%	14.1%	5.1%	u	2.5%
CNC(=S)Nc1ccc2[nH]c(=O)[nH]c2c1	-3.9%	2.6%	17.3%	2.9%	8.2%
Cc1csc(N2CCCC2c2nc3cc(Cl)c(N4CCCCC4)cc3n2CCCO)n1 (centres undefined)	x	x	u	16.4µM*	x
CCOC(=O)C1(CCOC)CCN(C(=O)Cc2ccsc2)CC1	3.3%	3.6%	2.3%	5.4%	x
O=C(CC1CC2CCC1C2)Nc1nc(-c2ccccn2)cs1 (centres undefined)	12.6µM*	3.16µM*	u	6.51µM*	8.1%
COc1ccc(-c2nc(C(N)=O)c3[nH]c(=O)n(-c4cccc(C)c4)c3n2)c(OC)c1	-5.6%	28.3%	u	23.1µM*	7.6%
COc1cc2nc(CN3CCN(S(=O)(=O)c4c(F)cccc4F)CC3)[nH]c(=O)c2cc1OC	x	x	-15.1%	-14.9%	0.9%
CSc1ccc(/C=C(\C#N)C(=O)NC2CCCCC2C)cc1 (centres undefined)	u	u	u	10.3µM*	7.7%
COC(=O)C1CCN(S(=O)(=O)c2ccc(Br)s2)CC1	x	x	4.7%	-17.8%	-5.7%[56.1 µM]
Cc1ccc([N+](=O)[O-])c(OCCCN2CCC(Cc3ccccc3)CC2)c1	x	x	20.6µM*	20.6µM*	x
CSc1ccc(C(=O)C2CCCN(C(=O)c3ccsc3)C2)cc1 (centres undefined)	3.4%	28.2%	u	u	-2.4%
SMILES	VP16 counter	RORgamma inh	DT40 TDP1 CPT	DT40 TDP1 no CPT	TDP1 block
O=C(Nc1ccccc1)NC1CCCCNC1=O (centres undefined)	5.8%	8.2%	10.1%	-7.5%	-1.4%
COc1ccccc1CNC(=O)C1CCCN(S(=O)(=O)c2cccs2)C1 (centres undefined)	-7.0%	19.4%	-0.7%	-26.9%	-11.3%
CC(C)C[C@@H]1COc2cc(N3CC[C@H](O)C3)ccc2S(=O)(=O)N1	x	x	-7.8%	-5.0%	x
CC(=O)CC1(O)C(=O)Nc2ccccc21 (centres undefined)	-9.3%	3.9%	-3.8%	11.6%	5.5%
CC1CCCC(C)N1C(=O)CSc1nnc(NC(=O)c2cccs2)s1 (centres undefined)	21.3%	0.5%	-13.9%	-0.8%	3.8%
Cc1ccccc1C(=O)OCC(=O)NCC1COc2ccccc2O1 (centres undefined)	x	x	u	18.4µM*	-13.3%
CCOC(=O)c1ccc2ncc(C(=O)OCC)c(NCCc3ccc(OC)c(OC)c3)c2c1	x	x	25.9µM*	14.6µM*	x
Nc1nc(Nc2cccc(Cl)c2)sc1C(=O)c1ccc(F)cc1	x	x	18.4µM*	23.1µM*	6.6%
Cn1ccnc1CN1CCCCC1C(=O)Nc1ccc(Oc2cccnc2)cc1 (centres undefined)	2.8%	-8.7%	14.6µM*	23.1µM*	2.9%[56.1 µM]
CCOc1ccccc1CNC(=O)c1ccc2c(c1)N(Cc1ccc(C)cc1)CCS2	x	x	18.4µM*	9.2µM*	1.0%
Cc1ccc(CCNc2nc3ccccc3c3nc(-c4cccnc4)nn23)cc1	x	x	-23.3%	u	1.0%
O=C(Nc1cccc2c(=O)[nH][nH]c(=O)c12)c1ccc([N+](=O)[O-])cc1	x	x	8.2µM*	-17.4%	x
O=C(NCCc1ccccc1)c1ccc2nc3cc(Cl)ccc3c(=O)n2c1	6.0%	-7.6%	-16.2%	6.1%	x
COc1ccc(-c2noc(CCCC(=O)N3CCN(c4cc(C)ccc4C)CC3)n2)cc1	x	x	u	u	-0.8%[56.1 µM]
COCCNC(=S)N1CCC2CC1c1cc(-c3ccc4c(c3)OCO4)ccc12 (centres undefined)	x	x	16.4µM*	u	x

Assay outcomes as filed in PubChem.
